Data on three compounds can be found in PubChem BioAssay (NCATS).

Inconclusive results are not listed. The source made the active and inactive calls. Unless noted, calls come from the whole dose curve; as a rule, active = well fitted curve in the direction sought with a large enough effect; inconclusive = small, poorly fitted or top-dose-only effect, or another doubt; inactive = no such curve, though single readings can be large; an effect the other way counts as inactive or inconclusive.

Test [1] addresses Catechol O-methyltransferase (Homo sapiens) (UniProt P21964). Nature of the test: Confirmatory Screen for Target Class Profiling of Small Molecule Inhibitors of Methyltransferases (AID 1745852; calls by dose curve; for activity change, negative = inhibition: % is set by controls: 0 for no effect and ±100 for the full control effect). As to conditions: MTase-Glo luminescence, SAH detection, recombinant enzyme; measured here: COMT max response; stronger effect = lower value.
The target of test [2] is Guanidinoacetate N-methyltransferase (Homo sapiens) (UniProt Q14353). Described as above. As to conditions: MTase-Glo luminescence, SAH detection, recombinant enzyme; activity change, negative = inhibition: at 57.3 µM (top of the series) unless noted; series mostly up to 57.3 µM.
The target in test [3] is Nicotinamide N-methyltransferase (Homo sapiens) (UniProt P40261). Described as above. As to conditions: MTase-Glo luminescence, SAH detection, recombinant enzyme; measured here: NNMT max response; stronger effect = lower value.
Test [4] addresses Phenylethanolamine N-methyltransferase (Homo sapiens) (UniProt P11086). Described as above. Conditions: MTase-Glo luminescence, SAH detection, recombinant enzyme; measured here: PNMT max response; stronger effect = lower value.
Test [5] has as its target Phospholipid hydroperoxide glutathione peroxidase GPX4 (Homo sapiens) (UniProt P36969). Put plainly: Primary qHTS Assay for Inhibitors of Recombinant Selenoprotein Glutathione Peroxidase 4 (GPX4) (AID 1845192). Note: nearly all actives have a fitted effect of over 65% in size. Note: potency is the fitted concentration of half-maximal effect. As to conditions: recombinant GPX4, GR-coupled NADPH fluorescence, 15 min; series mostly up to 50 µM. The gist of the method: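 GR-coupled readout: 100 nM GR, 1 mM GSH, 0.5 mM NADPH; NADPH fluorescence (ex 340/em 450 nm) read at t=0 and after 15 min RT. GPX4 200 nM, preincubated 30 min with compound; substrate 0.5 mM CHP.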
Background: Quantitative high-throughput screening tests each substance at several concentrations.

In test [6] the target is Luciferin 4-monooxygenase (Photinus pyralis) (UniProt P08659). Nature of the test: Primary firefly luciferase (FLuc) qHTS assay for identification of artifact compounds. (AID 1845220).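 Note: plate controls were DMSO vehicle for no effect and no enzyme for full effect; nearly all actives have a fitted effect of over 60% in size.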 As to conditions: purified firefly luciferase, luminescence, 5 min; series mostly up to 54.1 µM. The method in brief:
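In this counter-screen for luciferase artifacts, test compounds met substrate (10 uM each luciferin and ATP) before 10 nM enzyme started the reaction. Light output was measured 5 min later.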

In test [7] the test system is Nanoluciferase (engineered Oplophorus gracilirostris luciferase). Put plainly: Primary Nanoluciferase (NLuc) qHTS assay for identification of artifact compounds. (AID 1845222).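 Note: NLuc secreted into diluted conditioned medium of S16 cells; 0% = DMSO and -100% = no enzyme.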 As to conditions: NLuc-conditioned medium, Nano-Glo luminescence, 5 min; series mostly up to 54.1 µM. The method in brief: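 Using secreted nanoluciferase in S16 culture medium (0.22 um filtered, 1:55 dilution), compounds were preincubated 15 min at RT. Signal was generated with Nano-Glo reagent (1:100) over 5 min.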

The nature of test [8]: Primary redox qHTS assay for identification of artifact compounds. (AID 1845223).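 Note: 0% = DMSO and 100% = reference compound.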 As to conditions: Amplex Red/HRP redox cycling with DTT, fluorescence; series mostly up to 53.8 µM. The gist of the method:
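Amplex Red (25 uM) and HRP (250 mU/mL) in HBSS, with compounds for 15 min, then 250 uM DTT for 30 min, room temperature, dark. Fluorescence 525/598 nm read; normalized to DMSO and 10 uM DA3003; Hill fit.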

A short description of test [9]: NCATS anti-infectives library activity on HEK293 viability as a counter-qHTS vs the C. elegans viability qHTS (AID 1745854).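 Note: HEK293 cells exposed to compounds for 24 hr before the viability read; % is set by controls: 0 for no effect and ±100 for the full control effect.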 Conditions: HEK293 viability counter-screen; series mostly up to 41.8 µM. The method in brief: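 HEK293 cells (1,500/well) exposed 24 hr at 37C to 1:5 titrations, up to 41.7 uM final; counter-screen to a C. elegans viability qHTS. Viability by CellTiter-Glo luminescence after 10 min at room temperature; digitonin as control.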

For test [10], the target named is Glutathione peroxidase 1 (Homo sapiens) (UniProt P07203). Nature of the test: Primary qHTS Assay for Inhibitors of Recombinant Selenoprotein Glutathione Peroxidase 1 (GPX1) (AID 1845191). Note: nearly all actives have a fitted effect of over 65% in size. Conditions: recombinant GPX1, GR-coupled NADPH fluorescence, 15 min; series mostly up to 48.8 µM. The method in brief: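 Recombinant GPX1 (10 nM final) was preincubated with compound for 30 min at room temperature, then reacted with 1 mM GSH, 0.5 mM CHP, 0.5 mM NADPH and 100 nM glutathione reductase; NADPH fluorescence (340/450 nm) was read at 0 and 15 min.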

Test [11] is described as follows: Primary fluorescence-based thiol-reactive (MSTI) qHTS assay for identification of artifact compounds. (AID 1845221).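 Note: thiol-reactive compounds lower the probe fluorescence signal; nearly all actives have a fitted effect of over 65% in size.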 Conditions: MSTI thiol-reactivity probe, 1 h; series mostly up to 53.8 µM. The method in brief:
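Curve-fitted percent inhibition (4-parameter Hill) derived from fluorescence, Ex 525/Em 598 nm, scaled with Acetyl-MSTI and MSTI; 1 h incubation at room temperature.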

Sequence of Phospholipid hydroperoxide glutathione peroxidase GPX4 (Homo sapiens) (P36969 whole entry, looked up): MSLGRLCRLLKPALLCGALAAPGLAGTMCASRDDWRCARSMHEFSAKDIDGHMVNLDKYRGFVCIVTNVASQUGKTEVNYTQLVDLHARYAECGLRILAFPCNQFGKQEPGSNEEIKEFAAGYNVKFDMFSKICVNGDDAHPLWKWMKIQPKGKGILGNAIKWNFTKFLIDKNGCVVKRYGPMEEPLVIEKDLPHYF
Sequence of Nicotinamide N-methyltransferase (Homo sapiens) (P40261 whole entry, looked up): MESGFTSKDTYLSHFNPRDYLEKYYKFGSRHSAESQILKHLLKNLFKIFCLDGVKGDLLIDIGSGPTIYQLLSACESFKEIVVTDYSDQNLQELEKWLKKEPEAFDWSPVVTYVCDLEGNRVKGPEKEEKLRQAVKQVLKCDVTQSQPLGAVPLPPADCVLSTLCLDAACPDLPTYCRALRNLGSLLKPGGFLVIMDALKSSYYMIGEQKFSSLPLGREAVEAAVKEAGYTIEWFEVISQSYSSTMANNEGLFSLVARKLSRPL
Sequence of Catechol O-methyltransferase (Homo sapiens) (P21964 whole entry, looked up): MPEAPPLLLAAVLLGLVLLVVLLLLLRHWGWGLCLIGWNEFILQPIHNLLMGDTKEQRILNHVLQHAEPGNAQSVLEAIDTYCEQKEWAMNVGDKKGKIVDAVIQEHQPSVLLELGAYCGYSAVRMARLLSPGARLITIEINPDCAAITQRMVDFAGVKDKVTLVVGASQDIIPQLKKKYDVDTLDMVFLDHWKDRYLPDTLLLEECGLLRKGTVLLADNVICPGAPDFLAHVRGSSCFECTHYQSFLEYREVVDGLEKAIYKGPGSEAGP
Sequence of Phenylethanolamine N-methyltransferase (Homo sapiens) (P11086 whole entry, looked up): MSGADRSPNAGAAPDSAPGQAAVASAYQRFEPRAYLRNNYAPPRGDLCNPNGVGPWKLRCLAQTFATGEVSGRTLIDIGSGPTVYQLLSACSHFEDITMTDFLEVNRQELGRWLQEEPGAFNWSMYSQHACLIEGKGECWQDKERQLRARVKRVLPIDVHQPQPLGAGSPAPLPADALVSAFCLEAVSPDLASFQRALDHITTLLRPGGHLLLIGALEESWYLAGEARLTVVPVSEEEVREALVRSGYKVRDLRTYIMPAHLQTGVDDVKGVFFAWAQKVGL
Sequence of Glutathione peroxidase 1 (Homo sapiens) (P07203 whole entry, looked up): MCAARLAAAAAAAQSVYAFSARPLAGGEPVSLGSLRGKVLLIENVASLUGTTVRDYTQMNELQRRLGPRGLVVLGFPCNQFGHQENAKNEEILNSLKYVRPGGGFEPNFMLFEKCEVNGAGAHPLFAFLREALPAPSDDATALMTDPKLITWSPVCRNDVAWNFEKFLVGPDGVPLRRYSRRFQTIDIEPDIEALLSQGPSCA

Regarding `COc1cc2c(NC3CCN(C(C)C)CC3)nc(N3CCC(F)(F)CC3)nc2cc1OCCCN1CCCC1`, the results for the activity in [1], in test [3] and in [4] were -11.2%, -8.4% and -0.61%, respectively. Also, the activity change, negative = inhibition in test [2] is -0.0366%. Besides, the Potency in test [5] is 25.5 µM (active). Also, the Potency result in test [6] and in test [7] was “inactive” each time.

On to `c1cc(NC2CCNCC2)nc(-c2cnc3ccccn23)c1`, for which the activity in test [1] is -7.29%; in test [3], -8.81%; in test [4], -8.43%. The activity change, negative = inhibition in test [2] is -7.64%. Besides, the Potency in test [5] was 16.1 µM (active). The Potency entry in test [6], in [7] and in test [8] was “inactive” each time.

Consider `Cc1cc2ncc(C(=O)NCC(C)(C)NCC(=O)N3CCC[C@H]3C#N)cn2n1`, for which, in test [9], the outcome is “inactive”. The Potency entry in test [10], in test [5], in [6], in test [11], in [7] and in test [8] was “inactive” each time.
